Laboratory results as given in the supplement of paper PMC7411054.
Structures can show the parent of a compound that is named as a salt.

Columns and labels:
Test in all cases: lowest phenotypically active concentration; higher = less potent
Settings in all cases: treatment time: 24 h
HepG2-ACTB-RAB5A = test system: HepG2-ACTB-RAB5A
Outline: (§1)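 Live-cell features were measured per well and normalised to solvent control wells after fifteen gene-edited A549, HepG2 and WPMY1 reporter lines had been treated for 24 h at 0.3, 1, 3 or 9 µM in four wells each. A condition was deviating when ≥3 of 4 wells sat beyond the 95th percentile of control Euclidean distances. It was reproducible when the median replicate Pearson correlation exceeded the 95th percentile of non-replicates. Phenotypic activity demanded both.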

HepG2-CANX-COX4 = test system: HepG2-CANX-COX4
Outline: as §1

HepG2-GM130-SQSTM1 = test system: HepG2-GM130-SQSTM1
Outline: as §1

HepG2-TP53BP1-CLTA = test system: HepG2-TP53BP1-CLTA
Outline: as §1

HepG2-TUBA1B-RELA = test system: HepG2-TUBA1B-RELA
Outline: as §1

WPMY1-ACTB-RAB5A = test system: WPMY1-ACTB-RAB5A
Outline: as §1

WPMY1-CANX-COX4 = test system: WPMY1-CANX-COX4
Outline: as §1

WPMY1-GM130-SQSTM1 = test system: WPMY1-GM130-SQSTM1
Outline: as §1

WPMY1-TP53BP1-CLTA = test system: WPMY1-TP53BP1-CLTA
Outline: as §1

WPMY1-TUBA1B-RELA = test system: WPMY1-TUBA1B-RELA
Outline: as §1

Structure (SMILES)	lowest phenotypically active concentration (HepG2-ACTB-RAB5A) [µM]	lowest phenotypically active concentration (HepG2-CANX-COX4) [µM]	lowest phenotypically active concentration (HepG2-GM130-SQSTM1) [µM]	lowest phenotypically active concentration (HepG2-TP53BP1-CLTA) [µM]	lowest phenotypically active concentration (HepG2-TUBA1B-RELA) [µM]	lowest phenotypically active concentration (WPMY1-ACTB-RAB5A) [µM]	lowest phenotypically active concentration (WPMY1-CANX-COX4) [µM]	lowest phenotypically active concentration (WPMY1-GM130-SQSTM1) [µM]	lowest phenotypically active concentration (WPMY1-TP53BP1-CLTA) [µM]	lowest phenotypically active concentration (WPMY1-TUBA1B-RELA) [µM]
CCCCCCCCCCCCCCCC[n+]1ccn(Cc2ccccc2)c1C	1	1	1	1	1	3	1	3	3	3
FC(F)(F)c1ccc(/C=C/c2nc(COc3ccc(CCCCn4ccnn4)cc3)co2)cc1	≤ 0.3	≤ 0.3	≤ 0.3	≤ 0.3	≤ 0.3					
Cc1ccc(NC(=O)c2ccc(CN3CCN(C)CC3)cc2)cc1Nc1nc(-c2cccnc2)cs1 [masitinib]	3	3	3	3	9	3	3	≤ 0.3	9	9
COc1cc(N2CCC(O)CC2)ccc1Nc1cc(Nc2ccccc2S(=O)(=O)C(C)C)c2cc[nH]c2n1 [Mps1-IN-1 dihydrochloride]	≤ 0.3	≤ 0.3	≤ 0.3	≤ 0.3	1	9	≤ 0.3	3	3	
COc1cc2ncnc(Nc3ccc(O)c(Br)c3)c2cc1OC	3	9	9	3	3	3	3	3	3	
COc1ccc2c(NC(=O)Nc3cccc(C(F)(F)F)n3)ccnc2c1	9	1	9	9	3	1	1	3	1	
C#Cc1cccc(Nc2ncnc3cc(OCCOC)c(OCCOC)cc23)c1 [erlotinib]	3	3	3	9	3					
O=C1NC(=O)C(c2ccccc2[N+](=O)[O-])=C1Nc1ccc(O)c(Cl)c1	9	9	9	3	3	9				
COc1cc(C[C@H]2C(=O)OC[C@@H]2Cc2ccc(OC)c(OC)c2)ccc1O [Arctigenin]	9	9	9	1	1					
COc1c(C)cnc(Cn2cc(C#CCC(C)(C)O)c3c(Cl)nc(N)nc32)c1C	≤ 0.3	≤ 0.3	≤ 0.3	≤ 0.3	≤ 0.3	≤ 0.3	≤ 0.3	≤ 0.3	≤ 0.3	≤ 0.3
CN1c2ccccc2C(=O)N2CCc3c([nH]c4ccccc34)[C@H]21 [Evodiamine]	1	3	3	3	3	1	1	1	1	1
CC[C@@H]1C(=O)N(C)c2cnc(Nc3ccc(C(=O)NC4CCN(C)CC4)cc3OC)nc2N1C1CCCC1	≤ 0.3	1	≤ 0.3	≤ 0.3	≤ 0.3	≤ 0.3	≤ 0.3	≤ 0.3	≤ 0.3	≤ 0.3
Nc1ccn([C@@H]2O[C@H](CO)[C@@H](O)[C@@H]2O)c(=O)n1 [cytarabine]	≤ 0.3	≤ 0.3	≤ 0.3	≤ 0.3	≤ 0.3	≤ 0.3	1	1	≤ 0.3	≤ 0.3
CC(=O)NCC(=O)N1[C@@H]2CC[C@H]1c1ccc(Nc3ncc(C(F)(F)F)c(NC4CCC4)n3)cc12	≤ 0.3	≤ 0.3	≤ 0.3	≤ 0.3	≤ 0.3	≤ 0.3	≤ 0.3	≤ 0.3	≤ 0.3	≤ 0.3
Cc1ncc(-c2ccnc(Nc3ccc(S(C)(=O)=O)cc3)n2)n1C(C)C	≤ 0.3	≤ 0.3	≤ 0.3	≤ 0.3	≤ 0.3	≤ 0.3	≤ 0.3	≤ 0.3	≤ 0.3	≤ 0.3
Cc1c(NC(=O)OC[C@@H]2COCCN2)cn2ncnc(Nc3ccc4c(cnn4Cc4cccc(F)c4)c3)c12	3	9	1	3	1	3	3	9	9	3
COc1c(C)cnc(Cn2cnc3c(Cl)nc(N)nc32)c1C	≤ 0.3	≤ 0.3	≤ 0.3	≤ 0.3	≤ 0.3	≤ 0.3	≤ 0.3	≤ 0.3	≤ 0.3	≤ 0.3
O=C(CCCCCCC(=O)Nc1ccccc1)NO	1	1	≤ 0.3	3	1	1	≤ 0.3	1	1	1
COc1ccc(N2C(=O)CSC2c2cccc(Br)c2)c(OC)c1 (stereo not drawn)	9	3	9	9	9	3	3	3	3	3

Structure (SMILES)	lowest phenotypically active concentration (HepG2-ACTB-RAB5A) [µM]	lowest phenotypically active concentration (HepG2-CANX-COX4) [µM]	lowest phenotypically active concentration (HepG2-GM130-SQSTM1) [µM]	lowest phenotypically active concentration (HepG2-TP53BP1-CLTA) [µM]	lowest phenotypically active concentration (HepG2-TUBA1B-RELA) [µM]	lowest phenotypically active concentration (WPMY1-ACTB-RAB5A) [µM]	lowest phenotypically active concentration (WPMY1-CANX-COX4) [µM]	lowest phenotypically active concentration (WPMY1-GM130-SQSTM1) [µM]	lowest phenotypically active concentration (WPMY1-TP53BP1-CLTA) [µM]	lowest phenotypically active concentration (WPMY1-TUBA1B-RELA) [µM]
CCNC(=O)c1noc(-c2cc(C(C)C)c(O)cc2O)c1-c1ccc(CN2CCOCC2)cc1	≤ 0.3	≤ 0.3	≤ 0.3	≤ 0.3	≤ 0.3	≤ 0.3	≤ 0.3	≤ 0.3	≤ 0.3	≤ 0.3
Cc1cn(CCN2CCN(c3ccccc3-c3cc(C#N)cc(C(=O)NCCCN4CCCC4)c3)CC2)c2ccccc12	1	9	3	3	3	3	3	3	3	3
Oc1cccc(-c2nc(N3CCOCC3)c3oc4ncccc4c3n2)c1 [PI 103 hydrochloride]	≤ 0.3	≤ 0.3	≤ 0.3	≤ 0.3	≤ 0.3	≤ 0.3	≤ 0.3	≤ 0.3	≤ 0.3	≤ 0.3
Nc1ncnc2c1nc(Cl)n2C1O[C@H](CO)[C@@H](O)[C@H]1O (stereo partly drawn) [8-Chloroadenosine]	1	3	1	3	3	9	3	3	3	3
CC(C)n1c(/C=C/[C@@H](O)C[C@@H](O)CC(=O)O)c(-c2ccc(F)cc2)c2ccccc21.CC(C)n1c(/C=C/[C@H](O)C[C@H](O)CC(=O)O)c(-c2ccc(F)cc2)c2ccccc21 [Fluvastatin sodium]	1	1	1	1	1	≤ 0.3	1	≤ 0.3	1	1
COc1ccc2cc1Oc1ccc(cc1)C[C@H]1c3cc(c(OC)cc3CCN1C)Oc1c(OC)c(OC)cc3c1[C@H](C2)N(C)CC3 [Tetrandrine]	1	3	≤ 0.3	1	≤ 0.3	1	1	≤ 0.3	3	1
COCC(=O)O[C@]1(CCN(C)CCCc2nc3ccccc3[nH]2)CCc2cc(F)ccc2[C@@H]1C(C)C [mibefradil]	9	9	9	9	3	9	9	9	9	9
CON(C)C(=O)N1N=C(c2cc(F)ccc2F)S[C@@]1(CCCN)c1ccccc1 [ARRY 520 trifluoroacetate]	≤ 0.3	≤ 0.3	≤ 0.3	≤ 0.3	≤ 0.3	≤ 0.3	≤ 0.3	≤ 0.3	≤ 0.3	≤ 0.3
COc1cc(C)c(Sc2cnc(NC(=O)c3ccc(CNC(C)C(C)(C)C)cc3)s2)cc1C(=O)N1CCN(C(C)=O)CC1 (stereo not drawn)	3	3	3	3	3	3	3	3	3	3
COc1cc2c(Nc3ccc(Br)cc3F)ncnc2cc1OCC1CCN(C)CC1 [vandetanib]	3	3	3	3	1	3	3	3	9	3
NCC(=O)Nc1ccc(-n2nc(C(F)(F)F)cc2-c2ccc3c(ccc4ccccc43)c2)cc1	1	1	3	1	1	≤ 0.3	1	1	≤ 0.3	≤ 0.3
CN(C)CCCNc1c2c(=O)n(C)c(=O)nc-2n(C)c2ccccc12	9	9	9	9	9	9	9	9	9	3
COC(=O)Nc1nc2ccc(C(=O)c3cccs3)cc2[nH]1 [Nocodazole]	≤ 0.3	≤ 0.3	≤ 0.3	≤ 0.3	≤ 0.3	≤ 0.3	≤ 0.3	≤ 0.3	≤ 0.3	≤ 0.3
O=C1NC(=O)[C@@H](c2cn3c4c(cccc24)CCC3)[C@@H]1c1c[nH]c2ccccc12 [tivantinib]	1	1	1	1	1	≤ 0.3	1	1	1	1
CC(C)(C)c1cnc(CSc2cnc(NC(=O)C3CCNCC3)s2)o1	≤ 0.3	≤ 0.3	≤ 0.3	≤ 0.3	≤ 0.3	≤ 0.3	≤ 0.3	≤ 0.3	≤ 0.3	≤ 0.3
Cc1nc(Nc2ncc(C(=O)Nc3c(C)cccc3Cl)s2)cc(N2CCN(CCO)CC2)n1 [dasatinib]	≤ 0.3	≤ 0.3	≤ 0.3	≤ 0.3	≤ 0.3	≤ 0.3	≤ 0.3	≤ 0.3	≤ 0.3	≤ 0.3
Oc1cccc(Nc2ccnc3cc(-c4cccc(CN5CCOCC5)c4)sc23)c1 [LCB 03-0110 dihydrochloride]	1	1	3	3	1	3	3	3	3	3
Cc1c(CN2CCN(C(=O)[C@H](C)O)CC2)sc2c(N3CCOCC3)nc(-c3cnc(N)nc3)nc12	≤ 0.3	≤ 0.3	≤ 0.3	1	≤ 0.3	≤ 0.3	≤ 0.3	≤ 0.3	≤ 0.3	≤ 0.3
